OPRM1-OPRD1 ag: OPRM1-OPRD1 heterodimerization agonism; hit rate 0.3% among 340,000; activation, % at 9.3 µM; cells, luminescence; in the data active = activation above about 18%;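 note: 0% = vehicle-treated cells and 100% = reference agonist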
Target sequence (P35372 whole entry, looked up): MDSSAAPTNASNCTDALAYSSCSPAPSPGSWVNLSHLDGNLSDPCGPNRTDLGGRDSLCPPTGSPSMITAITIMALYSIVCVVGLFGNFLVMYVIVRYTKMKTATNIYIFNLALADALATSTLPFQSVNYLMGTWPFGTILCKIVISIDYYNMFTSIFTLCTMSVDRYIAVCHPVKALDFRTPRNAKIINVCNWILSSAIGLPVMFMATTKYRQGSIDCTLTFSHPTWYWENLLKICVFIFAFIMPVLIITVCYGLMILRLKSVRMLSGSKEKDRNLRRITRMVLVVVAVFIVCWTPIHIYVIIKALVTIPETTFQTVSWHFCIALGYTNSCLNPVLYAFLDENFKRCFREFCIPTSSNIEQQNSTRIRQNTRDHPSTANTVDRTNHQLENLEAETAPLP
Target sequence (P41143 whole entry, looked up): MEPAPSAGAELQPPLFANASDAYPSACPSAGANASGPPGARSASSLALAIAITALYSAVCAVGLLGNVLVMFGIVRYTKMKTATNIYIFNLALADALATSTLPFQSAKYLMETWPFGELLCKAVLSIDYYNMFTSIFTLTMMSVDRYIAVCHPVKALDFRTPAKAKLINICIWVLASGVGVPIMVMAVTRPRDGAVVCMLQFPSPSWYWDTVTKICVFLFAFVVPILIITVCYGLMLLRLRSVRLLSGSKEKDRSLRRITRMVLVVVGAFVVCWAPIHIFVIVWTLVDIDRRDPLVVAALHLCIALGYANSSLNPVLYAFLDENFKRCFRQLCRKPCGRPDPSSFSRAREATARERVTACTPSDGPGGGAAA
HTR5A ag: activates human HTR5A in OPRM1-OPRD1 agonist counter-screen | HTR5A agonist assay, luminescence, cell-based | activation, % at 9.3 µM | hit rate 0.61% among 340,000; in the data active = activation mostly above about 9.5%, no sharp cut-off; inactive = mostly below about 7.6%;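 note: 0% = cells with vehicle only and 100% = reference agonist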
HTR5A inv ag: counter-screen for OPRM1-OPRD1 inverse agonists: human HTR5A inverse agonism. P47898. inhibition, % at 9.3 µM. HTR5A cell line, luminescence. hit rate 0.083% among 340,000; in the data active = inhibition mostly above about 23%, no sharp cut-off; inactive = mostly below about 18%;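 note: 0% = cells with DMSO and 100% = no-cell wells with DMSO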
MOR-DOR inv ag-1: inverse agonists of human mu-delta opioid receptor heterodimerization; P35372+P41143; cell-based MOR-DOR heterodimer luminescence, inverse agonism; inhibition, % at 9.3 µM; hit rate 0.21% among 340,000; AID 504357; in the data active = inhibition above about 22%, passing the limit was not always enough;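 note: 0% = cells with DMSO and 100% = wells without cells with DMSO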
MOR-DOR ag conf: OPRM1-OPRD1 heterodimer agonism, confirmation; shares compounds with OPRM1-OPRD1 ag; cells, MOR-DOR heterodimerization, luminescence complementation; activation, % at 9.3 µM; hit rate 45% among 830; in the data active = activation above about 18%;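 note: 0% = vehicle-treated cells and 100% = reference agonist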
HTR5A ag counter: activates human HTR5A in OPRM1-OPRD1 agonist counter-screen | HTR5A agonist counterscreen, cell luminescence | shares compounds with OPRM1-OPRD1 ag | hit rate 8% among 830 | activation, % at 9.3 µM; in the data active = activation above about 17%;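 note: 0% = vehicle-treated cells and 100% = reference agonist response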
OPRM1-D1 inv cf: OPRM1-OPRD1 heterodimer inverse agonism, confirmation; inhibition, % at 9.3 µM; shares compounds with MOR-DOR inv ag-1; AID 504900; cells expressing OPRM1/OPRD1 heterodimer, luminescence; hit rate 20% among 580; in the data active = inhibition above about 32%;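 note: 0% = cells with DMSO and 100% = wells lacking cells with DMSO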
HTR5A inv count: counter-screen for OPRM1-OPRD1 inverse agonists: human HTR5A inverse agonism; inhibition, % at 9.3 µM; HTR5A-expressing cells, luminescence; shares compounds with MOR-DOR inv ag-1; 580 tested, under 10 active;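 note: 0% = cells with DMSO and 100% = no-cell wells with DMSO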
MOR-DOR inv ag-2: opioid heterodimer inverse agonism, HTR5A counter-screen; inhibition, % at 9.3 µM; shares compounds with HTR5A inv ag; U2OS counter-screen cells, complementation luminescence; 190 tested, under 10 active;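 note: 0% = cells with DMSO and 100% = wells without cells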
HTR5A inv confrm: HTR5A (human) inverse agonism, confirmation. shares compounds with HTR5A inv ag. HTR5A-expressing cells, luminescence. inhibition, % at 9.3 µM. 190 tested, under 10 active;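 note: 0% = cells with DMSO and 100% = no cells with DMSO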
* = called active by the depositor; i = inactive; x = not tested or not shown. In the library only some 1.1% were active in any assay of this set; here they are far more common. Unless noted, the rule behind the calls is not given here.

SMILES	OPRM1-OPRD1 ag	HTR5A ag	HTR5A inv ag	MOR-DOR inv ag-1	OPRM1-D1 inv cf	HTR5A inv count	others
COc1ccc(S(=O)(=O)N(C)c2ccc(C(=O)NCc3ccco3)cc2)cc1OC	-2.4	5.8	13.9	12.6	x	x
CCNC(=O)CN(c1ccc(F)cc1)S(=O)(=O)c1ccc2c(c1)OCCO2	2.9	0.2	-0.5	-23.2	x	x
COCc1cc(C)nc2sc(C(=O)N3CCCCC3)c(N)c12	-7.4	0.8	11.5	38.5*	i	13.3
O=C(NCC1COCCO1)c1cc(COc2c(F)cccc2F)on1 (centres undefined)	-2.8	-0.9	12.1	14.6	x	x
Cc1ccc(OCCCN2C(=O)C(=O)c3cccc(C)c32)cc1	-8.3	-1.0	2.7	45.0*	12.3	5.1
O=C(c1ccc2c(=O)n3c(nc2c1)CCCCC3)N1CCN(c2cccc(Cl)c2)CC1	0.1	1.2	-3.6	-0.3	x	x
COc1ccc(-c2cccc3c2NC(=O)C3=O)cc1OC	-10.9	-3.1	8.2	63.5*	41.7*	15.8
Cc1c(CN2CCC(n3nccc3NC(=O)C3CC3)CC2)[nH]c2ccccc12	44.7*	6.6	11.8	-241.8	x	x	MOR-DOR ag conf=0.7;HTR5A ag counter=31.4*
CCCN1CCC(=NNc2ccc(C(=O)O)cc2)CC1	-7.7	-0.8	26.4	37.0*	-23.8	-142.5
CC1(C)CC(=O)CC(C2(O)C(=O)N(Cc3ccccc3)c3ccccc32)O1 (centres undefined)	-6.2	-6.0	15.5	34.1*	19.7	8.8
COc1cc(/C=N/n2cnnc2)ccc1Oc1nc(Cl)ncc1F	-1.0	-3.4	8.7	4.7	x	x
O=C1C2=C(NC(=S)NC2c2ccc(Cl)cc2)NC(c2ccc(Cl)cc2)N1c1ccc(Cl)cc1 (centres undefined)	3.5	11.7	-31.4	-21.1	x	x
O=C1NC(c2ccc(-c3ccccc3[N+](=O)[O-])o2)C(C(=O)c2ccccc2)C(O)(C(F)(F)F)N1 (centres undefined)	10.2	2.9	-14.9	-63.7	x	x
Cc1ccc(Oc2cc(NN3CCCCC3)c([N+](=O)[O-])cc2[N+](=O)[O-])c(Cl)c1	-1.3	2.6	17.1	7.7	x	x
Cc1cccc(C)c1OCc1cc(C(=O)NCC2CCCCC2)no1	3.0	-0.8	-5.8	-16.1	x	x
CN(Cc1ccccc1)C(=O)[C@@H]1CCCN1S(=O)(=O)c1ccc(Cl)cc1	-0.7	4.3	10.8	3.4	x	x
COCCN(C(=O)CCC(=O)Nc1cccnc1)C(C(=O)NC1CCCCC1)c1ccccc1 (centres undefined)	-6.7	-3.5	10.6	35.9*	-16.5	-5.1
N#CC(C#N)=C1C=CC=CN1/C(=C\c1ccccc1Cl)C(=O)c1ccccc1	-6.6	1.9	23.2	35.1*	17.6	15.9
Cc1ccc(-c2cc3c(nn2)-c2ccccc2C3=O)cc1	-18.6	1.1	-2.9	98.7*	-24.8	-5.1
CC1(C)C(c2ccccc2)=NC(c2ccc(Br)cc2)N1O (centres undefined)	-8.9	-0.5	35.9	46.5*	12.4	5.3
O=C(NCC(c1ccco1)N1CCc2ccccc2C1)C(=O)Nc1cc(F)ccc1F (centres undefined)	1.0	4.2	14.7	-6.3	x	x
C/C(CC(=O)Nc1cc(C)ccn1)=N\NC(=O)c1cccc(F)c1	-0.9	0.6	17.4	5.5	x	x
O=C(COC(=O)CNC(=O)c1ccccc1)NCCCc1ccccc1	-4.4	-1.1	4.4	21.5	x	x
CCOC(=O)C1(Cc2cccc(OC)c2)CCN(Cc2cccn2-c2nccs2)CC1	4.9	-1.6	-14.2	-23.9	x	x
COc1ccc(OC)c(NC(=O)COc2ccc(S(=O)(=O)N3CCCC3)cc2)c1	0.3	2.6	-7.8	-2.6	x	x
SMILES	OPRM1-OPRD1 ag	HTR5A ag	HTR5A inv ag	MOR-DOR inv ag-1	OPRM1-D1 inv cf	HTR5A inv count	others
O=C1C(Nc2ccc(O)cc2)=C/C(=N/S(=O)(=O)c2cccs2)c2ccccc21	24.0*	4.7	25.4	-123.0	x	x	MOR-DOR ag conf=-0.2;HTR5A ag counter=-0.2
Cc1ccc(C(=O)COC(=O)c2cnccn2)cc1[N+](=O)[O-]	-10.6	-6.7	18.8*	53.9*	33.3*	17.1
O=S(=O)(Nc1ccc(-n2cnnn2)cc1)c1cccc(F)c1	-1.0	2.4	5.2	6.8	x	x
[O-]/[N+](=C/c1ccccc1)c1ccccc1	-3.8	7.7	-8.7	21.6	x	x
Cn1nnc(NC(=S)NC(=O)c2cccc3ccccc23)n1	-7.7	-1.1	4.7	40.8*	9.3	3.4
COc1ccc(/C=C2\C(=O)NC(=O)c3ccccc32)cc1OC	-0.3	3.8	-14.6	1.3	x	x
Cc1ccc(C(=O)COC(=O)CNC(=O)Cc2ccccc2)cc1[N+](=O)[O-]	-13.8	-6.0	29.2	57.3*	-46.3	-24.5
CCCNC(=O)c1nnsc1S(=O)(=O)c1ccc(Cl)cc1	-5.7	-4.1	10.7	32.4*	12.3	-5.2
O=C(Oc1ccc(C(=S)N2CCOCC2)cc1)c1ccc([N+](=O)[O-])cc1[N+](=O)[O-]	-2.2	-1.2	4.3	10.7	x	x
CC(=O)C1=C(c2ccccc2)N(C(C)=O)n2c(C)nnc2S1	-17.0	-1.9	4.9	86.3*	16.4	12.5
O=C1Nc2ccccc2C1=Nc1ccc(F)cc1	-10.7	-2.8	10.9	59.2*	23.5	4.2
COc1ccccc1N1CCN(CC(=O)Nc2ccc(S(=O)(=O)N3CCCCCC3)cc2)CC1	-1.5	2.6	-9.3	5.9	x	x
CCOc1ccc(S(=O)(=O)/N=C(/Nc2ccc(C)c(S(=O)(=O)N3CCOCC3)c2)c2ccccc2)cc1	-4.6	14.4	-35.7	19.7	x	x
O=C(CCCOc1ccccc1)Nc1ccc(Cl)c(S(=O)(=O)N2CCOCC2)c1	2.0	1.3	-5.1	-9.7	x	x
O=C(C[N+]1(CC#Cc2ccccc2)CCOCC1)c1ccccc1	-4.8	-2.3	9.7	24.9	x	x
CCN(CC)c1ccc(C(=C2C=CC(=[N+](CC)CC)C=C2)c2ccc(N(CC)CC)cc2)cc1	108.1*	-19.8	50.3*	-430.7	x	x	MOR-DOR ag conf=3.8;HTR5A ag counter=32.9*;MOR-DOR inv ag-2=-58.5;HTR5A inv confrm=-121.9
CCN(CC)CC(=O)c1ccc(-c2ccccc2)cc1	-10.2	-2.9	9.5	54.2*	-57.6	5.0
Cc1ccc(Cl)c2c1NC(=O)C2(O)CC(=O)c1ccccc1O (centres undefined)	-14.9	-3.9	27.4	80.3*	75.5*	-9.5
O=C(COC(=O)c1cccnc1)c1ccc(Cl)cc1	-3.1	1.4	11.8	16.5	x	x
O=C(C[N+]1(CC#Cc2ccccc2)CCOCC1)c1ccc(Cl)cc1	-6.1	-1.8	5.1	33.5*	i	-13.8
CC1(C)CC(=O)C(C2(O)C(=O)Nc3ccccc32)CO1 (centres undefined)	-11.3	-8.1	22.2*	55.4*	-110.3	-63.1

Screening results: PubChem BioAssay, The Scripps Research Institute Molecular Screening Center
